From PubChem
Most compounds without a hit are left out; they make up all but 2.2% or so of the library.
TrxR1 inh = rat TrxR1 inhibition. O89049. recombinant rTrxR1, NADPH fluorescence consumption, selenite substrate. Potency, µM (titrated, usually from 114 µM), actives largely listed as inhibitors. hit rate 1% among 390,000. AID 588453; also: nearly all actives have a fitted effect of over 65% in size
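Rat TrxR1 (90 nM in the dispensed reagent) was pre-reduced with 400 uM NADPH for 5 min at room temperature, then incubated with compound for 15 min. After 400 uM selenite was added, NADPH fluorescence (Ex 340/Em 450 nm) was followed for 8 min.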
Giardia kill = Giardia lamblia killing; Giardia lamblia trophozoite viability; activity change, % at 7.66 µM, hits read low; hit rate 0.15% among 340,000; AID 540267; in the data active = activity change below about -80%; inconclusive = between about -30% and that limit;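 also: parasites exposed to compound for two days anaerobically before the ATP read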
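Killing of trophozoites was scored by loss of ATP luminescence after a 48 hrs anaerobic exposure to compounds at 37 deg C, using 100 cells per well.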
IL2 activator = IL-2 activation. activation, % (series mostly up to about 46 µM). IL-2 activation reporter assay, cell-based qHTS; stimulated with anti-CD3/CD4/CD28 beads; in transgenic mouse T cells. hit rate 0.065% among 360,000. AID 652025; in the data active = activation above about 50%; inconclusive = mostly about 30% to 49%
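EGFP and DsRed fluorescence is measured by plate cytometry in unstimulated transgenic mouse T cells exposed to compound for 60 minutes, then stimulated 18 hours at 37 degrees C with anti-CD3/anti-CD4 beads plus anti-CD28.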
BRCA1 expr act = BRCA1 expression activation; MCF7-BRCA1-FFLuc reporter, luminescence, 48 h; response scale: scaled: vehicle 0%, 10 µM genistein 100%; AID 624202; Potency, µM (series often up to 46.1 µM), hits mostly activators; hit rate 1.1% among 380,000; also: nearly all actives have a fitted effect of over 80% in size
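Using MCF7 cells harboring a BRCA1 firefly luciferase reporter, plated 2 h before compound pinning, the screen measured luminescence after 48 h incubation. Responses were normalized to DMSO and 10 microM genistein, then fitted for concentration-effect.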
TrxR1 substrate = is turned over as a substrate by rat TrxR1 | O89049 | purified TrxR1 substrate turnover, NADPH consumption readout | Potency, µM (doses to about 114 µM) | hit rate 0.01% among 390,000 | AID 588456; also: nearly all actives have a fitted effect of over 50% in size
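Rat TrxR1, dispensed at 90 nM, was prereduced with 400 uM NADPH (final) for 5 min at ~22 deg C, then incubated with compound 15 min before 400 uM selenite. A first-read NADPH fluorescence drop versus no-compound background flagged substrates.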
mIDH1 inhibitor = human IDH1 R132H inhibition. O75874. IDH1-R132H enzyme, NADPH consumption, diaphorase/resazurin fluorescence. Potency, µM (top dose mostly 76.6 µM), most hits filed as inhibitors. hit rate 0.093% among 390,000; also: nearly all actives have a fitted effect of over 65% in size
Target sequence (O75874 whole entry R132H, stated change not applied): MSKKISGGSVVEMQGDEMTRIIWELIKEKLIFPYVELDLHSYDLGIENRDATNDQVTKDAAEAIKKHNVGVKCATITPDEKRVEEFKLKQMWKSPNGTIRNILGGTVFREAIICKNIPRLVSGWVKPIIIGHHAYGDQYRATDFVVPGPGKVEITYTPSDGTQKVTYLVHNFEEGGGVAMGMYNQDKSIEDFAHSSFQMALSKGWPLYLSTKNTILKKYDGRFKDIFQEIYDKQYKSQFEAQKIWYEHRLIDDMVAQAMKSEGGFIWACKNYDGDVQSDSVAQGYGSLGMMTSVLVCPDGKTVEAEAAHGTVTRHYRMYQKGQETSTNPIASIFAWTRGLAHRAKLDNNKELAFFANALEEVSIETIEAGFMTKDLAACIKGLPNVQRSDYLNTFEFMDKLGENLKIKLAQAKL
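IDH1-R132H (0.5 ug/mL dispensed) in pH 7.5 Tris buffer was preincubated 30 min with compound, then given a substrate mix of 0.016 mM NADPH and 2 mM alpha-KG for 80 min at room temperature; remaining NADPH was read by diaphorase/resazurin fluorescence.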
Of the large screens only hits and unclear results are named; the others gave an inactive call; ! = a repeat was not active. Unless noted, calls follow the shape of the dose curve; as a rule, active = well fitted curve in the direction sought with a large enough effect; inconclusive = small, poorly fitted or top-dose-only effect, or another doubt; inactive = no such curve, though single readings can be large; an effect the other way counts as inactive or inconclusive.

C=C1C[C@@]23CC[C@H]4[C@@](C)(CCC[C@@]4(C)C(=O)O)[C@@H]2CC[C@]1(O)C3	none (no result: Giardia kill, IL2 activator, BRCA1 expr act, mIDH1 inhibitor)
C=CCSc1nn2c(=O)c3ccccc3nc2s1	BRCA1 expr act 2.8µM
COc1ccc(CNC(=O)C2CCC(=O)N(CC3CCCCC3)C2)cc1 (configuration not stated)	none
Cn1nnnc1Sc1ncnc2scc(-c3ccc[nH]3)c12	TrxR1 inh 50µM (no result: mIDH1 inhibitor)
Cc1ccc(S(=O)(=O)N2CCc3cc(C(=O)Nc4c(C)cccc4C(C)C)ccc32)cc1	none (no result: Giardia kill, IL2 activator, BRCA1 expr act)
Cc1ccc(Cn2ccnc2SCC(=O)Nc2ccc3c(c2)OCO3)cc1	none (no result: Giardia kill, IL2 activator, BRCA1 expr act, mIDH1 inhibitor)
O=C(NCc1ccco1)[C@@H]1CCCN1C(=O)c1cccs1	TrxR1 inh 79µM
CCOc1ccc(CCNC(=O)CCN2N=C(c3ccc(OC)cc3)CCC2=O)cc1OCC	none (no result: Giardia kill, IL2 activator, BRCA1 expr act)
COC1=CC(=O)C=C(OC)C1=O	TrxR1 inh 32µM
CC1Oc2ccccc2C=C1/C=N/NC(=O)c1ccccc1 (configuration not stated)	BRCA1 expr act 3.16µM
COc1cc(OC)c(/C=C/c2ccc3ccccc3n2)c(OC)c1	none (no result: Giardia kill, IL2 activator, BRCA1 expr act, mIDH1 inhibitor)
Cc1ccc(NC(CC(=O)c2ccccc2)C(=O)O)cc1Cl (configuration not stated)	none
CC(=O)c1cccc(NC(=S)NC(=O)c2ccc(C)cc2)c1	TrxR1 inh inconclusive, BRCA1 expr act 7.9µM
COC(=O)C1=C[C@@H](C(=O)OC)[C@@H]2C3=C(C(=O)C2(C)C)[C@H](C)n2c(=O)n(-c4ccccc4)c(=O)n2[C@@H]3C1	TrxR1 inh 56µM
Cn1nnc2c(NCc3ccc(Cl)cc3)ncnc21	none (no result: Giardia kill, IL2 activator, BRCA1 expr act)
O=C(COc1ccccc1)Nc1nc2c(s1)CCCC2	BRCA1 expr act 3.2µM
CCc1ccc(S(=O)(=O)c2nnn3c2nc(N(CC)Cc2ccccc2)c2cc(Cl)ccc23)cc1	none (no result: Giardia kill, IL2 activator, BRCA1 expr act)
COc1cncc(C#Cc2ccccn2)c1	BRCA1 expr act 4.5µM (no result: TrxR1 inh, Giardia kill, TrxR1 substrate, mIDH1 inhibitor)
COC(=O)c1ccc(N2C(=O)CC(Sc3n[nH]c(C)n3)C2=O)cc1 (configuration not stated)	TrxR1 inh 13µM
N#C/C(=C\c1coc2ccccc2c1=O)C(N)=S	none
Cn1nnnc1Sc1ncnc2scc(-c3ccccc3Br)c12	none (no result: mIDH1 inhibitor)
Cc1nc2c(-c3ccc(F)cc3)c(C)nn2c(C)c1CCC(=O)NC(C)CCc1ccco1 (configuration not stated)	TrxR1 inh 79µM, Giardia kill inconclusive, mIDH1 inhibitor inconclusive
C/C(=N\NC(=O)c1cc2ccccc2cc1O)c1cccs1	none
CCOC(=O)c1cc(OC(=O)c2cccs2)n(-c2ccccc2)n1	TrxR1 inh 22µM
Cc1ccc(NC(=O)Nc2ccc3c(c2)OCO3)cc1F	BRCA1 expr act 0.891µM
C/C(=N\NC(=O)c1cccs1)c1c(O)cc(C)oc1=O	BRCA1 expr act 3.5µM
CC(=O)c1ccc2c(c1)Cc1cc(C(C)=O)ccc1-2	BRCA1 expr act 2µM
Cc1cc(O)c(-c2cc(C(=O)Nc3cccnc3)[nH]n2)cc1C	BRCA1 expr act 5.6µM
COc1ccc(-c2noc(N3CCC(C(=O)N4CCN(c5ccccc5F)CC4)CC3)n2)cc1	none (no result: Giardia kill, IL2 activator, BRCA1 expr act)
COc1cccc(CNC(=O)CSC2=Nc3ccccc3N=C(c3ccc(F)cc3)C2)c1	none (no result: Giardia kill, IL2 activator)
CN(C)c1ccc(NC(=O)CN2CCc3ccccc3C2)cc1	BRCA1 expr act 11µM
O=C(Nc1ccc2ccccc2n1)C1CCCCC1	BRCA1 expr act 2.82µM
Cc1ccc(S(=O)(=O)c2nc(C(C)(C)C)oc2N2CCOCC2)cc1	TrxR1 inh 0.56µM
NNC(=O)c1sc2nc(N3CCOCC3)c3c(c2c1N)CCCC3	none
Cc1ccc(S(=O)(=O)CCC(=O)N2CCN(c3ccc([N+](=O)[O-])cc3)CC2)cc1	TrxR1 inh 28.2µM
CC(C)(C)C(=O)Nc1ccc(-c2cn3ccsc3n2)cc1	Giardia kill -97
CC(=O)c1ccc(NC(=O)CSc2nccn2C)cc1	BRCA1 expr act 11µM
COC(=O)c1ccccc1NC(=S)NC(=O)c1ccccc1C	TrxR1 inh 11µM
O=c1cccccc1NN=C1CCCCC1	TrxR1 inh inconclusive
CCS(=O)(=O)c1ncc(Cl)c(C(=O)N2CCN(c3ccc(OC)cc3)CC2)n1	TrxR1 inh 3.2µM (no result: Giardia kill, IL2 activator, BRCA1 expr act, mIDH1 inhibitor)
CCCCn1c(SCC(=O)Nc2sc3c(c2C(N)=O)CCC3)nnc1-c1ccccc1	TrxR1 inh 35.5µM
Cc1cc2c(n1-c1ccc(C(=O)NCc3cccc(Br)c3)cc1)CCC(C)C2 (configuration not stated)	TrxR1 inh inconclusive (no result: Giardia kill, IL2 activator, BRCA1 expr act)
Cc1ccc2oc(C(=O)N(C)Cc3ccc(C)o3)c(C)c2c1	TrxR1 inh 7.1µM
COc1cc(/C=N/N2CCOCC2)ccc1OCc1ccc(Cl)cc1	BRCA1 expr act 2.2µM
Cc1cccc(N2CCN(C(=O)c3c4c(nc5ccccc35)C(=O)N(C3CCCCC3)C4)CC2)c1C	none (no result: Giardia kill, IL2 activator, BRCA1 expr act)
O=C(Cc1ccc(Cl)cc1)NCC(c1cccs1)S(=O)(=O)c1ccc(F)cc1 (configuration not stated)	none (no result: Giardia kill, IL2 activator, BRCA1 expr act)
CCCCOc1ccc(/C=N/NC(=S)Nc2cc(C)ccc2C)cc1	none
COc1ccccc1NC(=O)C1=C(C)Nc2c(C(=O)Nc3ccc(C)cc3)cnn2C1c1cccc(OC)c1OC (configuration not stated)	none (no result: Giardia kill, IL2 activator, BRCA1 expr act)
COC(=O)c1c(-c2cccs2)csc1NC(=O)c1cc(OC)cc(OC)c1	none (no result: Giardia kill, IL2 activator, BRCA1 expr act)
Cc1cc(C(=O)CSc2n[nH]c(N)n2)c(C)n1-c1cccc(F)c1	BRCA1 expr act 12.6µM
COc1ccc2nc(/C=N/NC(=O)CCCCCNC(=O)OC(C)(C)C)ccc2c1	none
COc1ccc(NC(=O)CN(C)S(=O)(=O)c2ccc(C(=O)N3CCOCC3)s2)cc1	none (no result: Giardia kill, IL2 activator)
CC1=CC(=O)C(C(C)C)=C/C1=N/OC(=O)c1cccc([N+](=O)[O-])c1	TrxR1 inh 12.6µM
CCOC(=O)c1c(-c2ccccc2)csc1NC(=O)c1nc(S(=O)(=O)CC)ncc1Cl	TrxR1 inh 3.2µM (no result: Giardia kill, IL2 activator, BRCA1 expr act)
CCS(=O)(=O)N1CC(=O)N(c2ccc(Cl)cc2)C(C)(C(=O)NC2CCCCC2)C1 (configuration not stated)	none (no result: Giardia kill, IL2 activator, BRCA1 expr act)
O=S(=O)(c1ccccc1C(F)(F)F)N1CCN(c2nc(-c3cccs3)nc3ccccc23)CC1	none (no result: IL2 activator, mIDH1 inhibitor)
C=CCOc1ccc(C(c2c(O)nc(SC)[nH]c2=O)c2c(O)nc(SC)[nH]c2=O)cc1	TrxR1 inh 7.9µM
CCn1c(C)nc2cc(C(=O)NNC(=S)Nc3ccc(Cl)cc3Cl)ccc21	none
Cc1cc(C(=O)CS(=O)(=O)c2ccc(Cl)cc2)cc(C)c1O	TrxR1 inh 45µM
Cc1cccc(CS(=O)(=O)c2ncc(Cl)c(C(=O)NCc3ccc4c(c3)OCO4)n2)c1	Giardia kill inconclusive
O=C(CSc1ccc(F)cc1)NC1CCCCC1	BRCA1 expr act 11.2µM
O=C(NCCCc1ccccc1)c1ccc([N+](=O)[O-])cc1Cl	BRCA1 expr act 10µM
Cc1cc(/C=C2\SC(=S)NC2=O)c(C)n1C	TrxR1 inh 25µM
CSCCC(NC(=O)C1CCCCC1)C(=O)Nc1ccc(F)c(Cl)c1 (configuration not stated)	none (no result: Giardia kill, IL2 activator, BRCA1 expr act)
